Test [1] can be described thus: ATG_NFI_CIS: Attagene CIS-FACTORIAL HepG2 Assay for human Nuclear Factor I (NFI) (AID 2282989). The note with it: HepG2 cis-regulatory reporter, NFI response element transcription; actives raise or lower the signal. A digest of the protocol:
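Reporter transcription driven by endogenous transcription factors in HepG2 cells; 24 h treatment. Quantitation by labelled RT-PCR fragments on capillary electrophoresis, gain- or loss-of-signal relative to DMSO.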

The target in test [2] is Myc proto-oncogene protein (Homo sapiens) (UniProt P01106). Nature of the test: ATG_Myc_CIS: Attagene CIS-FACTORIAL HepG2 Assay for human Myelocytomatosis (Myc) Proto-Oncogene Transcription Factor (AID 2282990). The note with it: HepG2, Attagene cis-reporter transcription factor activity; actives raise or lower the signal. A digest of the protocol: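 Fluorescence intensity of reporter-specific cDNA fragments, separated by capillary electrophoresis, gives the signal. Transfected HepG2 cells carrying cis-promoter reporter constructs are incubated with compound for 24 h; DMSO serves as baseline.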

The nature of test [3]: ATG_NRF2_ARE_CIS: Attagene CIS-FACTORIAL HepG2 Assay for human Nuclear Factor Erythroid 2 Related Factor 2 (NFR2) response to Antioxidant Response Elements (ARE) (AID 2282992).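 On AC50: reporter mRNA level measured by RT-PCR and capillary electrophoresis fluorescence.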 The note with it: HepG2 Attagene ARE/NRF2 reporter, transcription factor activity; actives raise or lower the signal. The method, boiled down: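 Endogenous transcription factor activity in human liver HepG2 cells is tracked via a cis-element-driven reporter within a multiplexed set. mRNA induction is read by RT-PCR and capillary electrophoresis after 24 h, with DMSO as baseline.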

Test [4] in a line: ATG_Oct_MLP_CIS: Attagene CIS-FACTORIAL HepG2 Assay for human Octamer-Binding Transcription Factor (Oct) (AID 2282993). As to conditions: HepG2 Attagene cis-factorial Oct reporter, mRNA; actives raise or lower the signal. A digest of the protocol: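 Transfected HepG2 cells, 24 h treatment. Reporter mRNA quantified by RT-PCR–capillary electrophoresis; bidirectional fitting against DMSO.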

Test [5] addresses human Peroxisome Proliferator-activated Receptor alpha (PPARa), PPARA (gene 5465) (UniProt Q07869). As to the kind of experiment: ATG_PPARa_TRANS: Attagene TRANS-FACTORIAL HepG2 Assay for human Peroxisome Proliferator-activated Receptor alpha (PPARa) (AID 2283001; active means hit-call score of the fitted dose curve at least 0.9, where 1 is the maximum;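 on AC50: potency for gain of reporter signal over DMSO so agonist or activator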). The method, boiled down:
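HepG2, transient MRTU transfection, 24 h treatment. RT-PCR → FAM labelling → capillary electrophoresis. Fit vs DMSO, positive direction.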

For test [6], the target named is Nuclear receptor subfamily 1 group I member 2 (Homo sapiens) (UniProt O75469). Nature of the test: ATG_PXR_TRANS: Attagene TRANS-FACTORIAL HepG2 Assay for human Pregnane X Receptor (PXR) (AID 2283008; active means hit-call score of the fitted dose curve at least 0.9, where 1 is the maximum). The method, boiled down:
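HepG2 transfected (FuGene 6) with GAL4-UAS reporter units + PXR-Gal4 chimera; dosed 24 h. Total RNA → oligo(dT) RT → PCR → 6-FAM primer extension → HpaI cut → CE. Gain-of-signal vs DMSO.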

Test [7] deals with human Retinoic Acid Receptor gamma (RARg), RARG (gene 5916) (UniProt P13631). As to the kind of experiment: ATG_RARg_TRANS: Attagene TRANS-FACTORIAL HepG2 Assay for human Retinoic Acid Receptor gamma (RARg) (AID 2283009; active means hit-call score of the fitted dose curve at least 0.9, where 1 is the maximum;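 on AC50: AC50 is for reporter induction above DMSO meaning RARg activation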). The method, boiled down:
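TRANS format measured activity of exogenous NR-GAL4 fusion (RARg) in transfected HepG2 liver cells after 24 h dosing. Induced reporter RNA was detected by RT-PCR/capillary electrophoresis fluorescence, analysed in the positive direction against DMSO.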

The target of test [8] is human RAR-related Orphan Receptor beta (RORb), RORB (gene 6096) (UniProt Q92753). Nature of the test: ATG_RORb_TRANS: Attagene TRANS-FACTORIAL HepG2 Assay for human RAR-related Orphan Receptor beta (RORb) (AID 2283010; active means hit-call score of the fitted dose curve at least 0.9, where 1 is the maximum). The method, boiled down:
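Transfect HepG2 with multiple GAL4-UAS reporter transcription units; dose chemicals for 24 h; isolate RNA, reverse-transcribe and PCR-amplify reporter sequences; label, digest and resolve fragments by capillary electrophoresis; fit increases relative to DMSO.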

Test [9] concerns the target Cellular tumor antigen p53 (Homo sapiens) (UniProt P04637). As to the kind of experiment: ATG_p53_CIS: Attagene CIS-FACTORIAL HepG2 Assay for human p53 Transcription Factor (AID 2282994). As to conditions: HepG2 p53 cis-element reporter, Attagene mRNA; actives raise or lower the signal. The method, boiled down:
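Steps: transfect HepG2 with multiplexed cis reporter constructs; dose chemicals 24 h; extract RNA, reverse-transcribe, PCR-amplify reporter sequences; FAM-label, HpaI-digest, resolve fragments by CE. Activity fitted both directions relative to DMSO.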

Test [10] deals with Retinoic acid receptor alpha (Homo sapiens) (UniProt P10276). As to the kind of experiment: ATG_RARa_TRANS: Attagene TRANS-FACTORIAL HepG2 Assay for human Retinoic Acid Receptor alpha (RARa) (AID 2283005; active means hit-call score of the fitted dose curve at least 0.9, where 1 is the maximum;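 on AC50: potency for increased reporter signal meaning RARa activation over DMSO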). The method, boiled down: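 HepG2 transiently transfected with multiplex GAL4-UAS reporter units including a human RARa–GAL4 chimera; 24 h compound exposure. Reporter mRNA quantified by RT-PCR, 6-FAM labeling and capillary electrophoresis; gain of signal versus DMSO.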

For test [11], the target named is Peroxisome proliferator-activated receptor gamma (Homo sapiens) (UniProt P37231). Nature of the test: ATG_PPARg_TRANS: Attagene TRANS-FACTORIAL HepG2 Assay for human Peroxisome Proliferator-activated Receptor-gamma (PPARg) (AID 2283007; active means hit-call score of the fitted dose curve at least 0.9, where 1 is the maximum). A digest of the protocol:
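Endpoint reflects upward reporter mRNA change versus DMSO controls. Setup: transiently transfected HepG2, GAL4-UAS reporters driven by chimeric NR-Gal4, 24 h incubation, RT-PCR with capillary electrophoresis read-out.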

Test [12] deals with human Peroxisome Proliferator-activated Receptor delta (PPARd), PPARD (gene 5467) (UniProt Q03181). As to the kind of experiment: ATG_PPARd_TRANS: Attagene TRANS-FACTORIAL HepG2 Assay for human Peroxisome Proliferator-activated Receptor delta (PPARd) (AID 2283002; active means hit-call score of the fitted dose curve at least 0.9, where 1 is the maximum). The method, boiled down:
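Fluorescence from capillary electrophoresis of labelled RT-PCR reporter fragments gives the signal; DMSO sets baseline. Cells: HepG2 transiently carrying GAL4-UAS reporter units plus chimeric nuclear receptor-Gal4 proteins, exposed to chemicals for 24 h.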

Test [13] in a line: BSK_3C_TissueFactor: BioMAP Diversity Plus: 3C Assay for Tissue Factor Biomarker Activity (AID 2282997). As to conditions: BioMAP 3C HUVEC, tissue factor biomarker readout; actives raise or lower the signal. The method, boiled down: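 Readout: Tissue Factor ELISA. Cells: human primary umbilical vein endothelium. Time: 24 h after dosing. Analysis: bidirectional fit, DMSO baseline.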

Test [14] is described as follows: BSK_3C_uPAR: BioMAP Diversity Plus: 3C Assay for Urokinase-type plasminogen activator receptor (uPAR) Biomarker Activity (AID 2282998). As to conditions: BioMAP 3C HUVEC, uPAR biomarker ELISA; actives raise or lower the signal. A digest of the protocol:
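Readout: ELISA for surface uPAR. System: human umbilical vein endothelial primary cells, 24 h after chemical exposure. Analysis: bidirectional fit, DMSO baseline.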
(In general: In an ELISA, binding on a coated surface is turned into a signal by an enzyme label.)

A short description of test [15]: BSK_3C_VCAM1: BioMAP Diversity Plus: 3C Assay for Vascular cell adhesion molecule 1 (VCAM1) Biomarker Activity (AID 2282999). The note with it: BioMAP 3C HUVEC, VCAM1 ELISA, cytokine-stimulated; actives raise or lower the signal. A digest of the protocol:
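HUVEC primary cells, 24 h compound exposure; VCAM-1 by ELISA; gain/loss of signal fitted bidirectionally vs DMSO baseline.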

Test [16] can be described thus: BSK_4H_Eotaxin3: BioMAP Diversity Plus: 4H Assay for Eotaxin 3 Biomarker Activity (AID 2283000). The note with it: primary human endothelial cells (HUVEC); actives raise or lower the signal. The method, boiled down: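 HUVEC, 24 h post-dose, ELISA for Eotaxin-3/CCL26. Gain or loss of signal fitted bidirectionally vs DMSO baseline.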
Read-out in test [17]: Intercellular Adhesion Molecule 1 (ICAM1), ICAM1 (gene 3383)
Nature of the test: BSK_3C_ICAM1: BioMAP Diversity Plus: 3C Assay for Intercellular Adhesion Molecule 1 (ICAM1) Biomarker Activity (AID 2283003). As to conditions: primary human endothelial cells (HUVEC); actives raise or lower the signal. The method, boiled down:
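Chemicals are dosed onto primary human umbilical vein endothelium (3C system). After 24 h, ICAM-1 is measured by ELISA, and responses are fitted bidirectionally relative to DMSO.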

Test [18] concerns the target human Retinoic Acid Receptor beta (RARb), RARB (gene 5915) (UniProt P10826). As to the kind of experiment: ATG_RARb_TRANS: Attagene TRANS-FACTORIAL HepG2 Assay for human Retinoic Acid Receptor beta (AID 2283004; active means hit-call score of the fitted dose curve at least 0.9, where 1 is the maximum). The method, boiled down:
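HepG2 cells transiently transfected with multiplexed GAL4-UAS reporter units expressing chimeric NR–Gal4 fusions; 24 h compound exposure. Reporter mRNA quantified by RT-PCR, 6-FAM labelling, HpaI digestion and capillary electrophoresis; gain-of-signal fitted against DMSO baseline.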

Test [19] is described as follows: BSK_3C_Proliferation: Cell Proliferation Assessment in the BioMAP Diversity Plus: 3C Assay (AID 2283006).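 Further: potency may reflect either rise or fall in cell number versus DMSO.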 The note with it: primary human endothelial cells (HUVEC). A digest of the protocol: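 Cells (human umbilical vein endothelial, sub-confluent) receive test chemical; after 48 h they are fixed in 10% trichloroacetic acid, stained with 0.1% SRB and read at 560 nm. Activity is referenced to DMSO, fitting increases and decreases.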

Records with an inconclusive call do not appear. Calls of active or inactive are those of the source. How the source made its calls, unless noted: active means hit-call score of the fitted dose curve at least 0.9, where 1 is the maximum; inactive means score below 0.9.

Sequence of human Peroxisome Proliferator-activated Receptor alpha (PPARa), PPARA (gene 5465) (Q07869 whole entry, looked up): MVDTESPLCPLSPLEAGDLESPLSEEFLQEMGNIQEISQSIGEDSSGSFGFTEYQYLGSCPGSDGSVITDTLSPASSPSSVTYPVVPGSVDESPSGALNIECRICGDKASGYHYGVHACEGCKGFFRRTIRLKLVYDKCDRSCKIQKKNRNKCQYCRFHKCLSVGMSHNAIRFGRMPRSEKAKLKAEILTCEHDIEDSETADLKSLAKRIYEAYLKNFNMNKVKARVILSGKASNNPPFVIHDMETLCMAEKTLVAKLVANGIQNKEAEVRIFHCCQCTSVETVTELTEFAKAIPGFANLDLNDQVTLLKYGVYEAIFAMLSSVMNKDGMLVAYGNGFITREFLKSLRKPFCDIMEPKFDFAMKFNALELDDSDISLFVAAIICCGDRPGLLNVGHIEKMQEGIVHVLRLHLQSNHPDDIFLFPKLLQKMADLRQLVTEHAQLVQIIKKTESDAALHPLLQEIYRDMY
Sequence of human RAR-related Orphan Receptor beta (RORb), RORB (gene 6096) (Q92753 whole entry, looked up, the tested form may be a part): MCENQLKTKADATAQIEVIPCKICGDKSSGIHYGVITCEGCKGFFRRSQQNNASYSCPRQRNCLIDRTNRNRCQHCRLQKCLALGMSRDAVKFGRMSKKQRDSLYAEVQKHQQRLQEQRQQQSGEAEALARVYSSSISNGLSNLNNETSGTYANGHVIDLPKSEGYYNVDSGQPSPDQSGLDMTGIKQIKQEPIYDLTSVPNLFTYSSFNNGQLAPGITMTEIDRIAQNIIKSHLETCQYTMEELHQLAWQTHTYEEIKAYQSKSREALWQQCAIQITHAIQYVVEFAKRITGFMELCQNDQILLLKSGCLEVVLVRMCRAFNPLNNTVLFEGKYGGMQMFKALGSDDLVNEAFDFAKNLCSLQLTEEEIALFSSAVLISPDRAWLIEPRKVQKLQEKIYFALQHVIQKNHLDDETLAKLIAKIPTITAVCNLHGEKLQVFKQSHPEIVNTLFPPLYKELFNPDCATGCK
Sequence of Peroxisome proliferator-activated receptor gamma (Homo sapiens) (P37231 whole entry, looked up, the tested form may be a part): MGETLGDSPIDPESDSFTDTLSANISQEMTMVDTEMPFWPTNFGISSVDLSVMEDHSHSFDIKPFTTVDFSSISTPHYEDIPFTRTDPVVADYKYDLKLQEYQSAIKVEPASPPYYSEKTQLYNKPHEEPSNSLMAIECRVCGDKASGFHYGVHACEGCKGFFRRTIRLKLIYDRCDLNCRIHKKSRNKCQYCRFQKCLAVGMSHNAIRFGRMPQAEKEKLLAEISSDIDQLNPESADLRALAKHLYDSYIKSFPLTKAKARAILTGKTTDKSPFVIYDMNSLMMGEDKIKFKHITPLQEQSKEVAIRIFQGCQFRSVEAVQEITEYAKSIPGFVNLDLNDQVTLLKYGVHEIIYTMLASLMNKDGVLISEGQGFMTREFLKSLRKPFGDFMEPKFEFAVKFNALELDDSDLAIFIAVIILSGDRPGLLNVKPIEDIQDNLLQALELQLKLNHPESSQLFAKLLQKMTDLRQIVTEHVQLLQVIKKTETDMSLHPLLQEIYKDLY
Sequence of Retinoic acid receptor alpha (Homo sapiens) (P10276 whole entry, looked up, the tested form may be a part): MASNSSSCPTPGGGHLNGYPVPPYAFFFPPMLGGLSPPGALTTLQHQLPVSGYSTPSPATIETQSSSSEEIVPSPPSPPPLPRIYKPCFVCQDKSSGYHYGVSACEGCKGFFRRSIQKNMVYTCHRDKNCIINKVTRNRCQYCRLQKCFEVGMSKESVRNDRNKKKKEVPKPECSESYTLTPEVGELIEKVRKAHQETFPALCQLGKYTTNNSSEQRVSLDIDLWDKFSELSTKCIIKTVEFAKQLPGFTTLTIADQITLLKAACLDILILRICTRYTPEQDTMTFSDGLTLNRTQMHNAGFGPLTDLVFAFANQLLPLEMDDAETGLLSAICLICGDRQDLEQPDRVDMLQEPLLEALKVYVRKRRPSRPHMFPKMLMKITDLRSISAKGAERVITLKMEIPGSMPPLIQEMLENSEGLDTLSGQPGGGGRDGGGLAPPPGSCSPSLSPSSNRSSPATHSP
Sequence of human Peroxisome Proliferator-activated Receptor delta (PPARd), PPARD (gene 5467) (Q03181 whole entry, looked up, the tested form may be a part): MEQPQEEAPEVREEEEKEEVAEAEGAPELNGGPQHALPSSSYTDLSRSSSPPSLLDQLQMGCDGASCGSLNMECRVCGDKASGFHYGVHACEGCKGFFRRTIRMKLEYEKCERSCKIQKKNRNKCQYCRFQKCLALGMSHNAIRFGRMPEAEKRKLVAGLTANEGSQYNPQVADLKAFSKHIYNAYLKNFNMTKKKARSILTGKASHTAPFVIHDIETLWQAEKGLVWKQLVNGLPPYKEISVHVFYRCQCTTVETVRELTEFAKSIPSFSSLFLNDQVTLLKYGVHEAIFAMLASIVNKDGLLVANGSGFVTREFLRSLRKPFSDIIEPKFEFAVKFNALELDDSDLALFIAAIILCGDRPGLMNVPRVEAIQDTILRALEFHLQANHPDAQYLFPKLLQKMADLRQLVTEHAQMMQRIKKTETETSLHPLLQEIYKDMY
Sequence of human Retinoic Acid Receptor gamma (RARg), RARG (gene 5916) (P13631 whole entry, looked up, the tested form may be a part): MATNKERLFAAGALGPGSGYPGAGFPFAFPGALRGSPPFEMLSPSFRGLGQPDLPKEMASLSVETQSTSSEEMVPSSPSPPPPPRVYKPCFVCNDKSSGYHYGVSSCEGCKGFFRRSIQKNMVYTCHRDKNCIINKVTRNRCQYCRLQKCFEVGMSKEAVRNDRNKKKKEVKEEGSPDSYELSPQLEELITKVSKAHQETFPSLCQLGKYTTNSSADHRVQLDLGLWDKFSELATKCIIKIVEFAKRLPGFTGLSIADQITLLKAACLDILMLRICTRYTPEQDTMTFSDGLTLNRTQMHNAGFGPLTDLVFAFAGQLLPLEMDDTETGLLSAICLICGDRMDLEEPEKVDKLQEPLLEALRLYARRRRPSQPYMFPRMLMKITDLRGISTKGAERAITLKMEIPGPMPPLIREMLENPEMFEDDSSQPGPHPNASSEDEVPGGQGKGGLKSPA
Sequence of Nuclear receptor subfamily 1 group I member 2 (Homo sapiens) (O75469 whole entry, looked up, the tested form may be a part): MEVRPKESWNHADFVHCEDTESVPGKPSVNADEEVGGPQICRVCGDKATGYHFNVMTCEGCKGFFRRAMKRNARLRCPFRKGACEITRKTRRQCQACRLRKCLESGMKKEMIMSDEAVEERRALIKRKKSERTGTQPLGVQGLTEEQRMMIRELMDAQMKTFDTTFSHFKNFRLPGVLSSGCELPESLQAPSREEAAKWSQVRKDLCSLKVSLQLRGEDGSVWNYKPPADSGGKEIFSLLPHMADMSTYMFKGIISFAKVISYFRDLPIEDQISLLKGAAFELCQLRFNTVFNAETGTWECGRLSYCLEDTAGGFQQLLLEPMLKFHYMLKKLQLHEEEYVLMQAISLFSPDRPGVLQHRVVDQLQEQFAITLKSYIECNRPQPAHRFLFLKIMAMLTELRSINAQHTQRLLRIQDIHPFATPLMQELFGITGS
Sequence of Cellular tumor antigen p53 (Homo sapiens) (P04637 whole entry, looked up, the tested form may be a part): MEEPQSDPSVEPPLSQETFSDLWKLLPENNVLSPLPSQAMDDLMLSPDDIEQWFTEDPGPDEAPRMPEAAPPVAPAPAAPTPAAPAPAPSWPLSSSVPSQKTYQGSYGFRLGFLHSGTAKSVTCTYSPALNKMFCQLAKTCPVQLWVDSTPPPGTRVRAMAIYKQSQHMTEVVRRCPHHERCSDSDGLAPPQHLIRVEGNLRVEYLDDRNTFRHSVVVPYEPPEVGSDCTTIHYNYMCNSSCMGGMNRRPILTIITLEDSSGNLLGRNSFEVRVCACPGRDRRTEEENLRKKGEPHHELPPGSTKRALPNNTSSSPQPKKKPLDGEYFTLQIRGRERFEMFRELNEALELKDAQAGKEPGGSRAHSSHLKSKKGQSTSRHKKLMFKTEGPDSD
Sequence of Myc proto-oncogene protein (Homo sapiens) (P01106 whole entry, looked up, the tested form may be a part): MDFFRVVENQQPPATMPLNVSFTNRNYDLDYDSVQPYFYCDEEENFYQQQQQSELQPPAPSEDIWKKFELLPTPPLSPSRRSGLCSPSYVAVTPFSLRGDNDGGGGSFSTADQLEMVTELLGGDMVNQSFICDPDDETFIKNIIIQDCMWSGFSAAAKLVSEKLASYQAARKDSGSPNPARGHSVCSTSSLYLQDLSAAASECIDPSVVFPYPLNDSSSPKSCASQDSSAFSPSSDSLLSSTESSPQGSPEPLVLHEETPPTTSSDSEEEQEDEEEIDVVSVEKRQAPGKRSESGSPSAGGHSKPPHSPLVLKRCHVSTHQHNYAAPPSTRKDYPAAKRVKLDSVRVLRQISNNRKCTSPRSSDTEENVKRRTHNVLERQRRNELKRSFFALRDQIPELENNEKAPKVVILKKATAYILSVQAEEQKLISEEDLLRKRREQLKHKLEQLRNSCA
Sequence of human Retinoic Acid Receptor beta (RARb), RARB (gene 5915) (P10826 whole entry, looked up, the tested form may be a part): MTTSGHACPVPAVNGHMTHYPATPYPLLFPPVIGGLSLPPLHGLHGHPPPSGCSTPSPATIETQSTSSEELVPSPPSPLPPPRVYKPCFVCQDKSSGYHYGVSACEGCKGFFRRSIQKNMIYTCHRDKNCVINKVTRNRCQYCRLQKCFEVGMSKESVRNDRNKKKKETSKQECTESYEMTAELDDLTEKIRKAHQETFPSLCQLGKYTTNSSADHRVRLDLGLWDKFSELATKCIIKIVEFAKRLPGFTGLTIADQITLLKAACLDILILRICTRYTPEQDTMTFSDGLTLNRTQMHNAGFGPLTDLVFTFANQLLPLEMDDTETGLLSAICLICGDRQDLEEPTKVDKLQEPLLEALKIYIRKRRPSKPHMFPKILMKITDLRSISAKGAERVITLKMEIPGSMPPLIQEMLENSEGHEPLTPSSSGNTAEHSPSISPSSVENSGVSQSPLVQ

Consider `C=C(C)C(=O)OCCO`, for which the compound was classed as inactive in test [1], in test [2], in test [3], in test [4], in [5] and in [6]. The outcome in [7] and in [8] was inactive.
A word on the AC50: it is the concentration giving half of the maximal activity seen. Turning to `CC(C)CC(O)Cc1ccccc1` (configuration not stated), the call in test [1], in [2], in test [4], in test [9], in test [10] and in [11] was inactive. Also, the outcome in test [6] and in test [7] was inactive. Moreover, the AC50 in [3] was 41.9 µM (active).
For the compound `CC/C=C\C/C=C\C/C=C\CCCCCCCC(=O)O`, the outcome in [1], in test [2], in test [4] and in test [12] was inactive. Besides, the figures for the AC50 in [3] and in test [5] were 48.2 µM (active) and 42.3 µM (active), respectively.
As for `c1ccc2c(c1)ccc1ncccc12`, the outcome in test [1], in test [4], in test [15], in [5], in test [12] and in test [17] was inactive. For the same compound, the outcome in test [18], in [6] and in test [8] was inactive. The AC50 in test [2] is 26.7 µM (active); in test [3] it was 148 µM (active); in test [13], 8 µM (active); in test [14], 13.4 µM (active); in test [16], 20 µM (active); in [10], 13.4 µM (active). Also, the figures for the AC50 in [19], in [11] and in test [7] were 20 µM (active), 67.1 µM (active) and 33.2 µM (active), respectively.
On to `c1cc(C(c2ccc(OCC3CO3)cc2)C(c2ccc(OCC3CO3)cc2)c2ccc(OCC3CO3)cc2)ccc1OCC1CO1` (configuration not stated), for which the AC50 in test [1] was 22 µM (active); in [3], 21.1 µM (active); in test [4] it was 25.6 µM (active). Also, the result in [2], in test [12], in test [10], in test [11] and in test [6] was inactive.
With `C=CCOc1c(Br)cc(Br)cc1Br`, the outcome in test [1], in [2], in [3], in [9], in test [18] and in test [10] was inactive. The compound was classed as inactive in test [11], in test [7] and in test [8]. For the same compound, the AC50 in test [13] is 13.7 µM (active); in test [14], 5.76 µM (active); in test [15], 24.3 µM (active); in [16] it was 29.3 µM (active); in test [17], 28.7 µM (active); in test [19], 25.8 µM (active). In addition, in test [6], the AC50 was 27.4 µM (active).
As to `CC[C@H]1OC(=O)[C@H](C)[C@@H](O[C@H]2C[C@@](C)(OC)[C@@H](O)[C@H](C)O2)[C@H](C)[C@@H](O[C@@H]2O[C@H](C)C[C@H](N(C)C)[C@H]2O)[C@](C)(O)C[C@@H](C)C(=NOCOCCOC)[C@H](C)[C@@H](O)[C@]1(C)O`, the compound was called inactive in [1], in [2], in test [3], in test [4], in test [18] and in test [10].
For `COC(=O)c1c(C)cc(O)c(C)c1O`, the call in test [1], in test [2], in [3], in [9], in [5] and in [12] was inactive. In addition, the result in test [11], in test [6] and in test [7] was inactive.
For `C1CN(SSN2CCOCC2)CCO1`, the compound was classed as inactive in test [1], in [2], in test [4], in [11] and in test [6]. In addition, the AC50 in test [3] is 18.8 µM (active).
For the compound `Cc1ccc(C(C)c2ccc(C)c(C)c2)cc1C`, the compound was classed as inactive in test [1], in [2], in [5], in test [12], in test [18] and in test [8]. For the same compound, the results for the AC50 in [4], in test [9] and in test [11] were 147 µM (active), 41.9 µM (active) and 30.9 µM (active), respectively.
As for `CC(C)(C)c1ccc(-c2ccc(C(C)(C)C)cc2)cc1`, the result in test [1], in test [2], in test [3], in [4], in test [12] and in test [6] was inactive. Further, the outcome in [8] was inactive.

Source of the values: PubChem BioAssay (EPA / NIEHS).
